Test results as given in the supplement of paper PMC6992640.
Counter-ions that a name gives are not always drawn. ± gives the standard deviation of the averaged measurements.

Experiments:
Assay in all cases: cell viability (% of vehicle); higher = less cytotoxic
Conditions in all cases: 10 µM; 72 h
HCI01 = tested on: HCI01 (cells of a triple-negative basal-like breast cancer xenograft)
HCI03 = tested on: HCI03 (cells of an ER-positive luminal breast cancer xenograft)
HCI09 = tested on: HCI09 (cells of a triple-negative luminal androgen receptor type breast cancer xenograft)
HCI11 = tested on: HCI11 (cells of an ER-positive luminal breast cancer xenograft)
HCI13 = tested on: HCI13 (cells of an ER-positive luminal breast cancer xenograft)
HCI16 = tested on: HCI16 (cells of a triple-negative basal-like breast cancer xenograft)
UCD52 = tested on: UCD52 (cells of a triple-negative basal-like breast cancer xenograft)
WHIM2 = tested on: WHIM2 (cells of a triple-negative basal-like breast cancer xenograft)
WHIM30 = tested on: WHIM30 (cells of a triple-negative basal-like breast cancer xenograft)
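Further: PDX cells carrying CMV promoter-driven luciferase, viability read as total photon flux per second by IVIS imaging following D-luciferin, vehicle control 0.1% DMSO.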

SMILES | cell viability (HCI01) | cell viability (HCI03) | cell viability (HCI09) | cell viability (HCI11) | cell viability (HCI13) | cell viability (HCI16) | cell viability (UCD52) | cell viability (WHIM2) | cell viability (WHIM30)
CO[C@H]1/C=C/O[C@@]2(C)Oc3c(C)c(O)c4c(c3C2=O)C(=O)/C(=C/NN2CCN(C)CC2)C(=C4O)NC(=O)/C(C)=C/C=C/[C@H](C)[C@H](O)[C@@H](C)[C@@H](O)[C@@H](C)[C@H](OC(C)=O)[C@@H]1C [Rifampin] | 86.5 ± 29 | 133 | 85.8 ± 2.5 | 94.5 | 108 ± 16 | 145 | 82.91 ± 0.51 | 64 ± 0.77 | 94.88 ± 0.76
O=C(O)CCNC(=O)c1ccc(/N=N/c2ccc(O)c(C(=O)O)c2)cc1 [Balsalazide] | 96.3 ± 18 | 120 | 87.6 ± 1.2 | 91.1 | 120 ± 6.3 | 114 | 93.5 ± 10 | 98.8 ± 15 | 110 ± 6.1
CC(C)C(N)C(=O)OCCOCn1cnc2c(=O)nc(N)[nH]c21.Cl (stereo not given) [Valaciclovir HCl] | 71.5 ± 40 | 128 | 94.3 ± 3 | 88.8 | 94.7 ± 8.2 | 106 | 91.8 ± 12 | 102 ± 19 | 169 ± 13
Cn1c(=O)cc(N2CCCC(N)C2)n(Cc2ccccc2C#N)c1=O (stereo not given) [Alogliptin (SYR-322)] | 118 ± 5.8 | 112 | 89.5 ± 8.9 | 112 | 115 ± 26 | 113 | 108.86 ± 0.059 | 114 ± 9.2 | 117 ± 6.7
Cc1cccc(C)c1OCC(C)N.Cl (stereo not given) [Mexiletine HCl] | 127 ± 27 | 110 | 120 ± 46 | 123 | 122 ± 26 | 188 | 120 ± 7 | 129 ± 14 | 147 ± 1.7
C[N+](C)(C)CC(O)CC(=O)[O-] [L-Carnitine inner salt] | 123 ± 44 | 119 | 99.8 ± 10 | 95.7 | 111.7 ± 1.1 | 114 | 103 ± 3.8 | 96.9 ± 13 | 103 ± 10
CC(C(=O)O)c1ccc2c(c1)CC(=O)c1ccccc1S2 (stereo not given) [Zaltoprofen] | 124 ± 32 | 120 | 95.5 ± 26 | 103 | 134 ± 6.7 | 112 | 77.9 ± 11 | 98 ± 13 | 82.8 ± 5.6
Cc1ccc(Cl)c(Nc2ccccc2C(=O)[O-])c1Cl.[Na+] [Meclofenamate Sodium] | 111 ± 10 | 158 | 100 ± 5.1 | 103 | 122 ± 5 | 121 | 92.1 ± 4.6 | 97.8 ± 9.9 | 144 ± 2.2
O=c1[nH]c(=O)n(C2CCCO2)cc1F (stereo not given) | 158 ± 9.9 | 110 | 109 ± 5.2 | 112 | 89.2 ± 7.7 | 143 | 116 ± 20 | 130 ± 13 | 130 ± 0.83
CC1CCN(C(=O)CC#N)CC1N(C)c1ncnc2[nH]ccc12 (stereo not given) | 169 ± 6.3 | 143 | 81.1 ± 1.5 | 110 | 126 ± 11 | 151 | 136 ± 23 | 95.8 ± 7.4 | 160.4 ± 0.81
CN1C(C(=O)Nc2ccccn2)=C(O)c2sccc2S1(=O)=O [Tenoxicam] | 122 ± 9.7 | 126 | 114 ± 24 | 89.7 | 64.9 ± 7.4 | 119 | 87.2 ± 4.1 | 123 ± 33 | 159 ± 5.4
CC(=O)Oc1cc(C(F)(F)F)ccc1C(=O)O [Triflusal] | 108 ± 22 | 129 | 97 ± 13 | 101 | 107 ± 1.9 | 98.4 | 76 ± 3.1 | 107 ± 17 | 85.4 ± 4.2
CNCC(O)c1ccc(O)c(O)c1.O=C(O)C(O)C(O)C(=O)O (stereo not given) [Epinephrine Bitartrate] | 90.1 ± 26 | 96.3 | 89 ± 23 | 90.8 | 71.7 ± 3.3 | 96.7 | 100 ± 8.4 | 67.4 ± 26 | 110.2 ± 1.1
CC(O)C1C(=O)N2C(C(=O)O)=C(SC3CNC(CNS(N)(=O)=O)C3)C(C)C12 (stereo not given) [Doripenem] | 91.4 ± 3.9 | 103 | 143 ± 73 | 106 | 99.2 ± 19 | 85.2 | 82.7 ± 7.5 | 93.3 ± 19 | 90.3 ± 15
CNCC(O)c1ccc(O)c(O)c1.Cl (stereo not given) [Epinephrine HCl] | 102 ± 3.8 | 112 | 91.6 ± 15 | 76.6 | 118 ± 17 | 119 | 118 ± 11 | 142 ± 3.3 | 100 ± 1.1
CCCCOc1ccc(C(=O)CCN2CCCCC2)cc1.Cl [Dyclonine HCl] | 91.4 ± 36 | 110 | 98.2 ± 18 | 110 | 60.5 ± 2.6 | 88.6 | 90.6 ± 12 | 40 ± 16 | 129 ± 30
CC(=O)OC1(C(C)=O)CCC2C3CC(C)C4=CC(=O)CCC4(C)C3CCC21C (stereo not given) [Medroxyprogesterone acetate] | 122 ± 12 | 114 | 98.5 ± 53 | 78.4 | 152 ± 16 | 177 | 95 ± 3.6 | 87.8 ± 5.8 | 184 ± 9.5
Cn1cnc([N+](=O)[O-])c1Sc1ncnc2nc[nH]c12 [Azathioprine] | 98.2 ± 32 | 119 | 106 ± 26 | 87 | 65 ± 8.7 | 151 | 129 ± 18 | 71.1 ± 10 | 110 ± 8.8
CCC(C(C)O)n1ncn(-c2ccc(N3CCN(c4ccc(OCC5COC(Cn6cncn6)(c6ccc(F)cc6F)C5)cc4)CC3)cc2)c1=O (stereo not given) [Posaconazole] | 123 ± 2.6 | 78 | 59.1 ± 18 | 64.1 | 79.9 ± 3.4 | 94.5 | 74.8 ± 6.6 | 86.8 ± 13 | 105 ± 18
Cc1cccc(-c2nn3c(c2-c2ccnc4ccc(C(N)=O)cc24)CCC3)n1 | 117 ± 2.1 | 90.1 | 115 ± 56 | 98.7 | 56.3 ± 6.4 | 89.8 | 73.1 ± 3.3 | 147 ± 41 | 111 ± 3

SMILES | cell viability (HCI01) | cell viability (HCI03) | cell viability (HCI09) | cell viability (HCI11) | cell viability (HCI13) | cell viability (HCI16) | cell viability (UCD52) | cell viability (WHIM2) | cell viability (WHIM30)
C/C=C/C1=C(C(=O)O)N2C(=O)[C@@H](NC(=O)[C@H](N)c3ccc(O)cc3)[C@@H]2SC1 [Cefprozil] | 97.6 ± 3.2 | 174 | 103 ± 22 | 97 | 85.4 ± 1.5 | 115 | 107 ± 8.6 | 93.4 ± 26 | 115 ± 7.5
c1coc(CNc2ncnc3nc[nH]c23)c1 [Kinetin] | 109 ± 4.5 | 123 | 103 ± 12 | 100 | 120 ± 7.4 | 86.8 | 102 ± 20 | 93.7 ± 4 | 121 ± 4.5
Nc1ncn(C2CC(O)C(CO)O2)c(=O)n1 (stereo not given) | 145 ± 29 | 140 | 96 ± 13 | 108 | 126 ± 12 | 123 | 136 ± 30 | 105 ± 16 | 189 ± 7.4
COc1ccc2c(c1OC)C(=O)OC2C1c2c(cc3c(c2OC)OCO3)CCN1C.Cl (stereo not given) [Noscapine HCl] | 127 ± 6.7 | 114 | 127 ± 49 | 117 | 101 ± 6.3 | 117 | 93.7 ± 5 | 111 ± 18 | 139.5 ± 0.58
CC(CCc1ccccc1)NCC(O)c1ccc(O)c(C(N)=O)c1.Cl (stereo not given) [Labetalol HCl] | 101 ± 12 | 106 | 95.8 ± 9.3 | 104 | 105 ± 7.3 | 112 | 85.7 ± 7 | 110 ± 15 | 111 ± 13
Nc1ccn(C2OC(CO)C(O)C2O)c(=O)n1 (stereo not given) [Cytidine] | 101 ± 36 | 131 | 98.9 ± 9.3 | 105 | 87.1 ± 7 | 122 | 92.5 ± 19 | 108 ± 18 | 146 ± 29
COc1ccc2cc([C@H](C)C(=O)[O-])ccc2c1.[Na+] [Naproxen Sodium] | 83.6 ± 6.4 | 111 | 85.8 ± 14 | 106 | 124 ± 29 | 100 | 99.9 ± 3.1 | 102 ± 12 | 121 ± 22
NS(=O)(=O)c1cc(C(=O)O)c(NCc2ccco2)cc1Cl [Furosemide] | 108 ± 7.4 | 126 | 98.4 ± 8.6 | 105 | 89.1 ± 17 | 94.5 | 83.56 ± 0.16 | 98.3 ± 1.4 | 78.9 ± 6.2
Nc1nc(N)nc(-c2cc(Cl)ccc2Cl)n1 [Irsogladine] | 92.7 ± 5.9 | 113 | 91.9 ± 16 | 89.7 | 102 ± 18 | 108 | 107 ± 4.4 | 114 ± 4.4 | 76.4 ± 4.1
O=C(O)c1ccc2ccccc2c1O.OCc1cc(C(O)CNCCCCCCOCCCCc2ccccc2)ccc1O (stereo not given) [Salmeterol xinafoate] | 86 ± 1.1 | 92.5 | 57.3 ± 8 | 75.2 | 88.6 ± 9.6 | 76.1 | 62.1 ± 0.9 | 66.7 ± 13 | 107 ± 20
OCC1OC(c2ccc(Cl)c(Cc3ccc(OC4CCOC4)cc3)c2)C(O)C(O)C1O (stereo not given) | 94.9 ± 15 | 132 | 90.7 ± 14 | 84.1 | 87.5 ± 14 | 113 | 94 ± 1.7 | 112 ± 7 | 114 ± 9.9
CCn1cc(C(=O)O)c(=O)c2cc(F)c(N3CCNCC3)cc21 [Norfloxacin] | 104 ± 11 | 143 | 116 ± 27 | 101 | 163 ± 52 | 166 | 130 ± 8.1 | 80.5 ± 17 | 160 ± 12
[I-].[K+] [Potassium Iodide] | 98.5 ± 37 | 134 | 97 ± 8.2 | 97.4 | 169 ± 3.2 | 127 | 102 ± 6.1 | 82 ± 5.4 | 121 ± 7.5
N=C(N)c1ccc(OCCCCCOc2ccc(C(=N)N)cc2)cc1.O=S(=O)(O)CCO.O=S(=O)(O)CCO [Pentamidine isethionate] | 98.1 ± 3.2 | 104 | 27.495 ± 0.0084 | 74.7 | 180 ± 61 | 87.7 | 91.2 ± 2.3 | 85.2 ± 19 | 113 ± 7.6
COC(=O)C(Cc1ccccc1)NC(=O)C(N)CC(=O)O (stereo not given) [Aspartame] | 120 ± 6.8 | 152 | 104 ± 3.9 | 119 | 161 ± 4.4 | 117 | 100 ± 21 | 131 ± 23 | 128 ± 6.7
COC1=CC=C(/C(C2=CC=C(OC)C=C2)=C(Cl)/C3=CC=C(OC)C=C3)C=C1 [Chlorotrianisene] | 85.2 ± 4.9 | 125 | 86.2 ± 23 | 101 | 76.3 ± 15 | 95.5 | 89.8 ± 13 | 95 ± 1.6 | 96.58 ± 0.32
O=C([O-])c1ccccc1O.[Na+] [Sodium salicylate] | 96.1 ± 24 | 121 | 100 ± 7.2 | 91.4 | 107 ± 12 | 124 | 85.6 ± 3.5 | 89.1 ± 15 | 94.4 ± 3.4
Cc1ccc(F)c(NC(=O)Nc2ccc(-c3cccc4[nH]nc(N)c34)cc2)c1 [Linifanib (ABT-869)] | 117 ± 45 | 165 | 54.2 ± 0.96 | 68.7 | 72 ± 2.6 | 120 | 92.18 ± 0.33 | 160 ± 47 | 139 ± 45
CC(O)(P(=O)(O)O)P(=O)(O)O [Etidronate] | 94.3 ± 15 | 96.6 | 94.9 ± 14 | 85.2 | 107.1 ± 0.89 | 92.3 | 75 ± 5.3 | 150 ± 2.7 | 111 ± 11
CN(C)CCC(c1ccc(Cl)cc1)c1ccccn1.O=C(O)C=CC(=O)O (stereo not given) [Chlorpheniramine Maleate] | 157 ± 40 | 115 | 108 ± 13 | 97 | 178 ± 38 | 126 | 79.7 ± 2.5 | 82.8 ± 11 | 127 ± 12
